This is an account of results in PubChem BioAssay AID2524 (Sanford-Burnham Center for Chemical Genomics, 2010).

Out of some 330,000 compounds screened, about 540 (0.16%) were called active.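 Rule for the calls: active = activation factor of the enzyme at least 2-fold when tested at 20 µM; inactive = the rest.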 The entries come from a sample that favours actives as a whole.

For this test, the target named is Intestinal-type alkaline phosphatase (Homo sapiens) (UniProt P09923). The test can be described thus: enzymatic activation of intestinal alkaline phosphatase – biochemical, luminescence, uHTS, primary screen (AID 2524). The settings on record: purified human IAP, CDP-Star luminescence, 30 min; at 10 µM; active compounds read high; 1 = vehicle-only enzyme, 0 = enzyme-free background.
Intestinal-type alkaline phosphatase (Homo sapiens), sequence (P09923 whole entry, looked up): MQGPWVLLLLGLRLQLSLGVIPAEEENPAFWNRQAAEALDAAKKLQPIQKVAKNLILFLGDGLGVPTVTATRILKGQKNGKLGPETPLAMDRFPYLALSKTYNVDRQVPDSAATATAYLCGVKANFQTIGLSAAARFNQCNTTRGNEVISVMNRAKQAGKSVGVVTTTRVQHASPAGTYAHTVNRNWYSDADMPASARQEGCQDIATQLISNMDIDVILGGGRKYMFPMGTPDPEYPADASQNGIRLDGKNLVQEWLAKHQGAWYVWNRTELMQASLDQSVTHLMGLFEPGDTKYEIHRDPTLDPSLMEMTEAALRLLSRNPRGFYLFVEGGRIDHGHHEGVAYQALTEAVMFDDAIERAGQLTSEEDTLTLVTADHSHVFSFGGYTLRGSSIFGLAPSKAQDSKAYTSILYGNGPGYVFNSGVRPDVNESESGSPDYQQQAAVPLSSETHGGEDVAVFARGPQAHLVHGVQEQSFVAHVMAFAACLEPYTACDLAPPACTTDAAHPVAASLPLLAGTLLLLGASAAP
Turning to `CCCN=C1NC(=O)C(CC(=O)NCCc2ccc(OC)c(OC)c2)S1` (stereo not given), the activation factor is 1.04 (inactive).

For `Cc1ccc(NC(=O)c2cc(-c3ccccc3O)n[nH]2)cc1C`, the activation factor was 2.39 (active).

Take `CCN(CC(=O)Nc1c(F)cccc1F)C(=O)C1CCC1`: the activation factor is 1.05 (inactive).

With `Cc1cc(=O)n2nc(N3CCCC(C(=O)NCc4cccc(Cl)c4)C3)sc2n1` (stereo not given), the activation factor was 1.28 (inactive).

Take `Cc1ccc(OCC(=O)NCCCNC(=O)c2cccnc2)cc1C`: the activation factor is 1.06 (inactive).

As for `CCn1cc(CN2CCC(C(=O)Nc3cccc(-c4cccc(Cl)c4)c3)CC2)cn1`, the activation factor was 1.12 (inactive).

For `COc1ccc(C(=O)NNc2cc(C)nc(NNC(=O)c3ccc(OC)cc3)n2)cc1`, the activation factor was 2.25 (active).

`c1ccc2[nH]c(-c3nc4ccccc4[nH]3)nc2c1`: the activation factor was 2.1 (active).

Turning to `CC(=O)Oc1c(C(=O)c2nnc(C)o2)c(=O)n(Cc2ccccc2)c2ccccc12`, the activation factor is 1.07 (inactive).

For the molecule `O=C(Nc1sc2c(c1-c1nc3ccccc3[nH]1)CCCC2)C1CC1`, the activation factor is 1.06 (inactive).

With `COc1ccc(CCC(C)N2CCc3ccccc3C2)cc1` (stereo not given), the activation factor is 0.983 (inactive).

With `COc1cccc(-c2cccc(NC(=O)C3CCN(C4CCC4)CC3)c2)c1`, the activation factor was 1.23 (inactive).

As to `CCC(=O)Nc1ccc(C(=O)NNC(=O)c2ccc(Cl)cc2)cc1`, the activation factor was 1.31 (inactive).

Turning to `Cc1nn(CC2CC2)c(=O)n1N(C)c1ncc(C(F)(F)F)cc1Cl`, the activation factor was 0.985 (inactive).

In the case of `CCCCC(=O)NNC(=S)NC(=O)C(c1ccccc1)c1ccccc1`, the activation factor is 1.36 (inactive).

As for `Cc1ccc(OCC(=O)Nc2ccccc2C(=O)NC2CC2)cc1`, the activation factor is 0.945 (inactive).

With `COc1cccc(NC(=O)CN2CCN(CC(=O)Nc3ccccc3Cl)CC2)c1`, the activation factor is 0.935 (inactive).

Consider `O=C(c1cc(COc2c(F)cccc2F)on1)N1CCSCC1`, for which the activation factor is 1.07 (inactive).

For the molecule `NS(=O)(=O)c1cccc(NC(=O)COC(=O)c2cc([N+](=O)[O-])ccc2N2CCCC2)c1`, the activation factor is 0.907 (inactive).

On to `Oc1ccc(Br)cc1/C=N/Nc1ccccn1`, for which the activation factor was 1.22 (inactive).

Consider `COc1cccc(NC(=O)CN(C)C(=O)c2ccccc2CCc2ccccc2)c1`, for which the activation factor is 1.1 (inactive).

As to `CC(=O)NC1C(Oc2ccc(C)cc2)OC2COC(c3ccco3)OC2C1O` (stereo not given), the activation factor is 1.11 (inactive).

On to `CCOC(=O)C1CCN(C(=O)Nc2cccc(OC)c2)CC1`, for which the activation factor is 1.01 (inactive).

As for `COc1cc(NC(=O)COC(=O)c2cnc(C)cn2)c(C)cc1[N+](=O)[O-]`, the activation factor is 2.53 (active).

In the case of `O=C(NNC(=S)Nc1ccccc1)c1cccc(S(=O)(=O)N2CCOCC2)c1`, the activation factor is 2.01 (active).

Regarding `S=c1[nH]cc(-c2ccc(Cl)cc2)n1-c1ccccc1`, the activation factor was 1.42 (inactive).

`CCOc1ccc(NC(=O)CSc2nncn2C)cc1`: the activation factor was 3.82 (active).

On to `CCCCN(CCCC)CCNC(=O)CN1C(=O)COc2ccc(S(=O)(=O)N3CCOCC3)cc21`, for which the activation factor is 0.976 (inactive).

For `Cn1c(N)c(C(=O)COC(=O)C23CC4CC(CC(C4)C2)C3)c(=O)n(C)c1=O`, the activation factor is 0.895 (inactive).

Consider `O=C(Nc1cccc(-c2cccc(Cl)c2)c1)C1CCN(C2CCC2)CC1`, for which the activation factor was 4.26 (active).

Regarding `O=C(O)CCC(=O)Nc1ccc(OCC2CCCO2)cc1` (stereo not given), the activation factor was 0.853 (inactive).

For `COc1cccc(/C=N\NC(=O)C2=NNC(=O)C2C)c1O` (stereo not given), the activation factor is 2.88 (active).

Regarding `Cc1cccc(NC(=O)CSc2nnc(CCCCCNC(=O)OC(C)(C)C)o2)c1C`, the activation factor was 0.854 (inactive).

For `CCn1nc(NC(=O)c2ccco2)c2cc3ccc(C)cc3nc21`, the activation factor is 1.16 (inactive).

Take `CN(C)C(CNC(=O)c1cccc(C#N)c1)c1ccco1` (stereo not given): the activation factor was 0.873 (inactive).

Turning to `O=C(CN1CCC(NC(=O)Nc2ccccc2)CC1)Nc1cccc([N+](=O)[O-])c1`, the activation factor was 0.94 (inactive).

For the molecule `CCCCCC1CC(COc2ccccc2)OC1=O` (stereo not given), the activation factor is 0.9 (inactive).

Regarding `N=c1c2c(-c3ccccc3)c(-c3ccccc3)n(Cc3ccccc3)c2ncn1CCCO`, the activation factor is 1.11 (inactive).

With `COc1ccc(C(=O)NNC(=O)c2cc(C)[nH]n2)cc1`, the activation factor is 1.61 (inactive).

With `COc1ccc(CC(=O)N2N=C(C)CC2(O)C(F)(F)F)cc1` (stereo not given), the activation factor is 1.06 (inactive).

In the case of `Cn1cnnc1SCC(=O)Nc1ccc(N2CCOCC2)cc1`, the activation factor is 1.03 (inactive).

Take `CC(C)n1cnc2c(NCc3ccccc3)cc(N[C@@H](CO)Cc3ccccc3)cc21`: the activation factor is 0.984 (inactive).

Consider `CN(C)c1nccc(NCc2ccccc2)c1C#N`, for which the activation factor was 1.01 (inactive).

With `O=C(N/N=C/c1ccc(Br)o1)c1cncc(Br)c1`, the activation factor was 1.05 (inactive).

With `O=C(COc1ccc2c(C(F)(F)F)cc(=O)oc2c1)Nc1ccc2c(c1)OCCO2`, the activation factor was 1.02 (inactive).

Turning to `COc1cc(S(=O)(=O)Nc2ncn[nH]2)ccc1Cl`, the activation factor was 0.999 (inactive).

Consider `CN1CCC(N(C)S(=O)(=O)c2ccc(NC(=O)c3cccc(C#N)c3)cc2)CC1`, for which the activation factor is 0.888 (inactive).

With `Cc1cc2c(cc1C)[n+](C)cn2CC(O)COCC1CC=CCC1` (stereo not given), the activation factor is 0.897 (inactive).

For the molecule `Cc1cn(C2C=CC(CO)O2)c(=O)[nH]c1=O` (stereo not given), the activation factor is 0.925 (inactive).

Turning to `O=C(Nc1ccc(N2CCOCC2)cc1)c1cccc(S(=O)(=O)N2CCOCC2)c1`, the activation factor was 1.08 (inactive).

Consider `C[C@H](NC(=O)c1[nH]cnc1C(=O)Nc1nccs1)c1ccccc1`, for which the activation factor is 2.51 (active).

For `CCCc1cc(=O)[nH]c(SCC(=O)Nc2ccc(C(=O)Nc3ccccc3OC)cc2)n1`, the activation factor is 1.04 (inactive).

Turning to `CC(=O)NC1C(Oc2ccc(C=O)cc2)OC(COC(C)=O)C(OC(C)=O)C1OC(C)=O` (stereo not given), the activation factor was 1.03 (inactive).

On to `CN(Cc1nc2ccc(F)cc2[nH]1)Cc1nc(CC2CC2)no1`, for which the activation factor was 0.896 (inactive).

Consider `Cc1ccc(NC(=O)CN2C(=O)NC(C)(c3ccc(Cl)cc3)C2=O)c(Br)c1` (stereo not given), for which the activation factor was 1 (inactive).

With `O=C(NCCC1CCCCN1S(=O)(=O)c1ccc(Cl)cc1)C(=O)NCc1ccco1` (stereo not given), the activation factor is 1.03 (inactive).

Consider `CC12COC3(C(=O)Nc4ccc(Cl)cn4)CC1CCC32C` (stereo not given), for which the activation factor is 0.935 (inactive).

As for `CCCc1ccc(C(=O)COC(=O)CN2C(=O)NC3(CCCCC3C)C2=O)cc1` (stereo not given), the activation factor was 1.11 (inactive).

`CCCN(CCC)CC(O)COc1ccccc1C(=O)Nc1ccccc1` (stereo not given): the activation factor is 0.915 (inactive).

Take `Cc1ccc(O)c(-c2cc(C(=O)Nc3c(C)n(C)n(-c4ccccc4)c3=O)[nH]n2)c1`: the activation factor was 1.84 (inactive).
